The full data set covers some 7,900 targets. This sample favours those with a hit. About 0.6% of all pairs of compound and target were hits. Unmarked numbers belong to inactive results.
Key:
Experiment in all cases: log2 fold change, soluble protein after heating vs DMSO (PISA); higher = thermal stabilisation; K562 cells, 10 uM, 30 min; active = over 0.2 and 3.5 SD of the protein, either way, in both replicates (recomputed)
[1] = compound: COC1=CC=C(C=C1)CN2C=CC3=C2C=C(C=C3)C(=O)NO
In short: (§1)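 Values are thermal stability changes relative to control samples and are taken from duplicates. They are stated as log2 fold changes. Before quantification by TMTpro 16plex LC-MS/MS with equalised channel sums, K562 cells at 2×10^6 cells/mL were treated with 10 μM compound for 30 min, heated in aliquots for 3 min across 48°C-58°C, pooled, extracted in PBS with 0.5% NP-40 at 4°C, and centrifuged at 21,000xg for 90 min to give the soluble supernatant.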

filanesib = compound: CON(C)C(=O)N1N=C(c2cc(F)ccc2F)S[C@@]1(CCCN)c1ccccc1 [filanesib]
In short: as §1

zotarolimus = compound: CO[C@H]1C[C@@H]2CC[C@@H](C)[C@@](O)(O2)C(=O)C(=O)N2CCCC[C@H]2C(=O)O[C@H]([C@H](C)C[C@@H]2CC[C@H](n3cnnn3)[C@H](OC)C2)CC(=O)[C@H](C)/C=C(\C)[C@@H](O)[C@@H](OC)C(=O)[C@H](C)C[C@H](C)/C=C/C=C/C=C/1C [zotarolimus]
In short: as §1

idasanutlin = compound: COc1cc(C(=O)O)ccc1NC(=O)[C@@H]1N[C@@H](CC(C)(C)C)[C@](C#N)(c2ccc(Cl)cc2F)[C@H]1c1cccc(Cl)c1F [idasanutlin]
In short: as §1

alisertib = compound: COc1cc(Nc2ncc3c(n2)-c2ccc(Cl)cc2C(c2c(F)cccc2OC)=NC3)ccc1C(=O)O [alisertib]
In short: as §1

[2] = compound: COc1cc2nc(-c3cc(F)ccc3O)nc(N[C@@H]3CNC[C@H]3C(C)(C)O)c2cc1OC
In short: as §1

gefitinib = compound: COc1cc2ncnc(Nc3ccc(F)c(Cl)c3)c2cc1OCCCN1CCOCC1 [gefitinib]
In short: as §1

[3] = compound: COc1cccc2cc(-c3nc([C@H]4CC[C@H](C(=O)O)CC4)n4ncnc(N)c34)[nH]c12
In short: as §1

lapatinib = compound: CS(=O)(=O)CCNCc1ccc(-c2ccc3ncnc(Nc4ccc(OCc5cccc(F)c5)c(Cl)c4)c3c2)o1 [lapatinib]
In short: as §1

pictilisib = compound: CS(=O)(=O)N1CCN(Cc2cc3nc(-c4cccc5[nH]ncc45)nc(N4CCOCC4)c3s2)CC1 [pictilisib]
In short: as §1

[4] = compound: CS(=O)(=O)c1ccc(-c2cnc(N)c(C(=O)Nc3ccccc3)n2)cc1
In short: as §1

crizotinib = compound: C[C@@H](Oc1cc(-c2cnn(C3CCNCC3)c2)cnc1N)c1c(Cl)ccc(F)c1Cl [crizotinib]
In short: as §1

[5] = compound: C[C@@H]1COCCN1C2=NC(=NC(=C2)C3(CC3)S(=O)(=O)C)C4=C5C=CNC5=CC=C4
In short: as §1

[6] = compound: C[C@H](C1=CC=C(C=C1)C(=O)NC2=C3C=CNC3=NC=C2)N
In short: as §1

duvelisib = compound: C[C@H](Nc1ncnc2nc[nH]c12)c1cc2cccc(Cl)c2c(=O)n1-c1ccccc1 [duvelisib]
In short: as §1

gandotinib = compound: Cc1cc(Nc2cc(CN3CCOCC3)c3nc(C)c(Cc4ccc(Cl)cc4F)n3n2)n[nH]1 [gandotinib]
In short: as §1

tozasertib = compound: Cc1cc(Nc2cc(N3CCN(C)CC3)nc(Sc3ccc(NC(=O)C4CC4)cc3)n2)n[nH]1 [tozasertib]
In short: as §1

[7] = compound: Cc1cc(SCc2sc(-c3ccc(C(F)(F)F)cc3)nc2C)ccc1OCC(=O)O
In short: as §1

doramapimod = compound: Cc1ccc(-n2nc(C(C)(C)C)cc2NC(=O)Nc2ccc(OCCN3CCOCC3)c3ccccc23)cc1 [doramapimod]
In short: as §1

ispinesib = compound: Cc1ccc(C(=O)N(CCCN)[C@@H](c2nc3cc(Cl)ccc3c(=O)n2Cc2ccccc2)C(C)C)cc1 [ispinesib]
In short: as §1

Target: VPS11 (UniProt Q9H270)
- log2 fold change [1]: -0.019
- log2 fold change (filanesib): -0.038
- log2 fold change (zotarolimus): 0.053
- log2 fold change (idasanutlin): -0.063
- log2 fold change (alisertib): -0.022
- log2 fold change [2]: -0.032
- log2 fold change (gefitinib): -0.005
- log2 fold change [3]: -0.041
- log2 fold change (lapatinib): -0.045
- log2 fold change (pictilisib): -0.013
- log2 fold change [4]: 0.009
- log2 fold change (crizotinib): -0.373 (active)
- log2 fold change [5]: -0.039
- log2 fold change [6]: 0.054
- log2 fold change (duvelisib): -0.016
- log2 fold change (gandotinib): -0.111
- log2 fold change (tozasertib): 0.034
- log2 fold change [7]: 0.095
- log2 fold change (doramapimod): -0.029
- log2 fold change (ispinesib): -0.226

Target: WARS2 (UniProt Q9UGM6)
Chain of UniProt Q9UGM6 (Q9UGM6 whole entry, looked up): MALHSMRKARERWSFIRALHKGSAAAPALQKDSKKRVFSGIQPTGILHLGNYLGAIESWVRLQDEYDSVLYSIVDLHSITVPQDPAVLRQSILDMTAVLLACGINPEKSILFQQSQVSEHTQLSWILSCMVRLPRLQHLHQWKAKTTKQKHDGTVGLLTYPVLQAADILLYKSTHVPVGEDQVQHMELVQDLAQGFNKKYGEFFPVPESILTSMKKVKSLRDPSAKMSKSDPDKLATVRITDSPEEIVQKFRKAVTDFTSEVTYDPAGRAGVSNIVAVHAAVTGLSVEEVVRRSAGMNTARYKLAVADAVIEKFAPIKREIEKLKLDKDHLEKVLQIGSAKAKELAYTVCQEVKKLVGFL
- log2 fold change [1]: -0.072
- log2 fold change (filanesib): -0.089
- log2 fold change (zotarolimus): -0.034
- log2 fold change (idasanutlin): 0.014
- log2 fold change (alisertib): -0.025
- log2 fold change [2]: 0.062
- log2 fold change (gefitinib): -0.035
- log2 fold change [3]: 0
- log2 fold change (lapatinib): -0.127
- log2 fold change (pictilisib): 0.037
- log2 fold change [4]: -0.062
- log2 fold change (crizotinib): 0.09
- log2 fold change [5]: 0.065
- log2 fold change [6]: 0.027
- log2 fold change (duvelisib): 0.079
- log2 fold change (gandotinib): 0.006
- log2 fold change (tozasertib): -0.001
- log2 fold change [7]: 0.04
- log2 fold change (doramapimod): 0.017
- log2 fold change (ispinesib): -0.085

Target: TSFM (UniProt P43897)
- log2 fold change [1]: 0.152
- log2 fold change (filanesib): -0.146
- log2 fold change (zotarolimus): 0.042
- log2 fold change (idasanutlin): 0.039
- log2 fold change (alisertib): 0.047
- log2 fold change [2]: 0.12
- log2 fold change (gefitinib): 0.117
- log2 fold change [3]: -0.002
- log2 fold change (lapatinib): -0.006
- log2 fold change (pictilisib): 0.066
- log2 fold change [4]: -0.083
- log2 fold change (crizotinib): 0.171
- log2 fold change [5]: 0.152
- log2 fold change [6]: -0.104
- log2 fold change (duvelisib): 0.044
- log2 fold change (gandotinib): -0.083
- log2 fold change (tozasertib): -0.033
- log2 fold change [7]: 0.095
- log2 fold change (doramapimod): -0.095
- log2 fold change (ispinesib): 0.398 (active)

Target: WASHC3 (UniProt Q9Y3C0)
Chain of UniProt Q9Y3C0 (Q9Y3C0 whole entry, looked up): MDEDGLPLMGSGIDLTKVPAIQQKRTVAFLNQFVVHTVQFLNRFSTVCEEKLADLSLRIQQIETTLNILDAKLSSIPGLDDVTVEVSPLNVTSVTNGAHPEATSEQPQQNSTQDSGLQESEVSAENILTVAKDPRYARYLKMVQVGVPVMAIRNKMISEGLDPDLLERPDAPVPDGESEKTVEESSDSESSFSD
- log2 fold change [1]: 0.108
- log2 fold change (filanesib): -0.061
- log2 fold change (zotarolimus): 0.001
- log2 fold change (idasanutlin): 0.068
- log2 fold change (alisertib): 0.077
- log2 fold change [2]: 0.002
- log2 fold change (gefitinib): -0.014
- log2 fold change [3]: 0.042
- log2 fold change (lapatinib): -0.029
- log2 fold change (pictilisib): 0.05
- log2 fold change [4]: -0.014
- log2 fold change (crizotinib): -0.274 (active)
- log2 fold change [5]: 0.096
- log2 fold change [6]: -0.039
- log2 fold change (duvelisib): 0.012
- log2 fold change (gandotinib): -0.041
- log2 fold change (tozasertib): 0.021
- log2 fold change [7]: 0.014
- log2 fold change (doramapimod): 0.048
- log2 fold change (ispinesib): -0.4 (active)

Target: TMEM189-UBE2V1 (UniProt I3L0A0)
- log2 fold change [1]: -0.034
- log2 fold change (filanesib): -0.051
- log2 fold change (zotarolimus): -0.049
- log2 fold change (idasanutlin): -0.024
- log2 fold change (alisertib): -0.105
- log2 fold change [2]: -0.048
- log2 fold change (gefitinib): -0.034
- log2 fold change [3]: 0.112
- log2 fold change (lapatinib): 0.011
- log2 fold change (pictilisib): -0.026
- log2 fold change [4]: 0.063
- log2 fold change (crizotinib): 0.022
- log2 fold change [5]: 0.051
- log2 fold change [6]: 0.051
- log2 fold change (duvelisib): 0.042
- log2 fold change (gandotinib): 0.007
- log2 fold change (tozasertib): -0.009
- log2 fold change [7]: -0.034
- log2 fold change (doramapimod): 0.021
- log2 fold change (ispinesib): 0.071

Target: USP9X (UniProt Q93008)
Chain of UniProt Q93008 (Q93008 whole entry, looked up): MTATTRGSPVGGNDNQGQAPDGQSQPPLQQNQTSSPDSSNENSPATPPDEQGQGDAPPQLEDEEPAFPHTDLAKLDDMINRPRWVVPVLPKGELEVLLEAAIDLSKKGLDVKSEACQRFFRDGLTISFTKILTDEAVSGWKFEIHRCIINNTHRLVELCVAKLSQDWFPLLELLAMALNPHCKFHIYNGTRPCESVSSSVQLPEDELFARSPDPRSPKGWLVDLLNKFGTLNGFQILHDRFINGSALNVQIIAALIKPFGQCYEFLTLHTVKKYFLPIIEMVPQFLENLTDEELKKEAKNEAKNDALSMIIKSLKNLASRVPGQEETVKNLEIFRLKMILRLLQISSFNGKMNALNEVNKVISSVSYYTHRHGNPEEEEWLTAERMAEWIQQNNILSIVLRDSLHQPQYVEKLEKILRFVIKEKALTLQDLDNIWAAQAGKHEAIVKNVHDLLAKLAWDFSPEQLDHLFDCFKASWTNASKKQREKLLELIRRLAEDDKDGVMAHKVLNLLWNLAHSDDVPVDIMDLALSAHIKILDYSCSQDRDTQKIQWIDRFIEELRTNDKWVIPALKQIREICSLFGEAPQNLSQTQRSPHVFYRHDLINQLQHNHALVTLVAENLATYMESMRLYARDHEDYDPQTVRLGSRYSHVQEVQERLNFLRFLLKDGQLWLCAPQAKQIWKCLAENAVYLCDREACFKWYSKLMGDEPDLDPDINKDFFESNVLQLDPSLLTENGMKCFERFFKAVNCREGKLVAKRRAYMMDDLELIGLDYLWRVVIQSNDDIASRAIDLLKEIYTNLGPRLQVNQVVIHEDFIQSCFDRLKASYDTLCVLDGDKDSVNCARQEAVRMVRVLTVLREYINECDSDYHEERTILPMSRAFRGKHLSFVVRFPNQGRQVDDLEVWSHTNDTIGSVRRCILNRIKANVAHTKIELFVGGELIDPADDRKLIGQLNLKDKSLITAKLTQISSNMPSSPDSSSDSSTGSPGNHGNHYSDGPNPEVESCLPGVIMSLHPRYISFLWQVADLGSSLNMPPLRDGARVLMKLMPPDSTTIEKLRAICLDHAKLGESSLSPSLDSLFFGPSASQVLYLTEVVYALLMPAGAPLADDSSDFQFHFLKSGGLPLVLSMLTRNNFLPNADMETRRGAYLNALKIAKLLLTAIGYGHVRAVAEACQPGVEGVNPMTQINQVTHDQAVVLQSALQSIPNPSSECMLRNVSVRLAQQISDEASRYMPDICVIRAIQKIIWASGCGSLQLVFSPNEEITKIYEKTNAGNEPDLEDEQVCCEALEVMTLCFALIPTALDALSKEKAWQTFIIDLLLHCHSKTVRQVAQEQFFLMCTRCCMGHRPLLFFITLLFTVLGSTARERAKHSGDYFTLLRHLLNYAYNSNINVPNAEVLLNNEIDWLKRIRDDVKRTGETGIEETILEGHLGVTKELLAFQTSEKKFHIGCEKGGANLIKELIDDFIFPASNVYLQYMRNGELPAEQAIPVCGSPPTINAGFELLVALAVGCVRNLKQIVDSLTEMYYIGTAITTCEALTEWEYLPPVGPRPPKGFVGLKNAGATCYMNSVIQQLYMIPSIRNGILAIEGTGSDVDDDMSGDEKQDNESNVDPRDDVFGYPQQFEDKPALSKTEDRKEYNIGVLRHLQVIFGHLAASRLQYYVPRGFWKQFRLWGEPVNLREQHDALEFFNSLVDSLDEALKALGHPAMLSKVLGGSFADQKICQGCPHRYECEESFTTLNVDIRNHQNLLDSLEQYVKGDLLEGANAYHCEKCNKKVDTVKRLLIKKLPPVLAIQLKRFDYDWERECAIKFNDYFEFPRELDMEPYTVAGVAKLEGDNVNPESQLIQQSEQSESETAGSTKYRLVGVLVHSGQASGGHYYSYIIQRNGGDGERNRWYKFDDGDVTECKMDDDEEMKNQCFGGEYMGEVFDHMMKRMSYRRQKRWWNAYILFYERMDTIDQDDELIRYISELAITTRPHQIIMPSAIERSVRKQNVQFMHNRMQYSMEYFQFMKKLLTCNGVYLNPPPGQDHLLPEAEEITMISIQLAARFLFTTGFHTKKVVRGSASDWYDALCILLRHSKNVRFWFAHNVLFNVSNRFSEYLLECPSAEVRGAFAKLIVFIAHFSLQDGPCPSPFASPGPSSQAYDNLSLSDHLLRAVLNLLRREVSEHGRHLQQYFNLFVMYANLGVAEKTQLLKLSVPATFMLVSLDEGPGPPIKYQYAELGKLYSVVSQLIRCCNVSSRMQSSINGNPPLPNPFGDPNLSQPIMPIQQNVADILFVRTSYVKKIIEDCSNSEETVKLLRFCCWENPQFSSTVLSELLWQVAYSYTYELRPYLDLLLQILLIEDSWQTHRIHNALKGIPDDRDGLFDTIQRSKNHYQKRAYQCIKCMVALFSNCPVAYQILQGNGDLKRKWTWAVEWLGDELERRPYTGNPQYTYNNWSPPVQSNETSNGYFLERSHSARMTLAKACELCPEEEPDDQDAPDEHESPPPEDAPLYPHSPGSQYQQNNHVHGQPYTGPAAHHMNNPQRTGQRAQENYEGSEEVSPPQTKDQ
- log2 fold change [1]: -0.02
- log2 fold change (filanesib): -0.017
- log2 fold change (zotarolimus): 0.018
- log2 fold change (idasanutlin): -0.096
- log2 fold change (alisertib): -0.02
- log2 fold change [2]: 0.029
- log2 fold change (gefitinib): -0.007
- log2 fold change [3]: -0.008
- log2 fold change (lapatinib): -0.027
- log2 fold change (pictilisib): -0.033
- log2 fold change [4]: -0.008
- log2 fold change (crizotinib): -0.159
- log2 fold change [5]: -0.024
- log2 fold change [6]: 0.033
- log2 fold change (duvelisib): 0.001
- log2 fold change (gandotinib): -0.125
- log2 fold change (tozasertib): 0
- log2 fold change [7]: 0.053
- log2 fold change (doramapimod): 0.016
- log2 fold change (ispinesib): -0.058

Target: WAPL isoform 3 (UniProt Q7Z5K2)
- log2 fold change [1]: 0.052
- log2 fold change (filanesib): -0.009
- log2 fold change (zotarolimus): 0.128
- log2 fold change (idasanutlin): -0.027
- log2 fold change (alisertib): 0.038
- log2 fold change [2]: -0.273
- log2 fold change (gefitinib): -0.006
- log2 fold change [3]: -0.003
- log2 fold change (lapatinib): 0
- log2 fold change (pictilisib): 0.027
- log2 fold change [4]: 0.052
- log2 fold change (crizotinib): -0.23
- log2 fold change [5]: 0.18
- log2 fold change [6]: -0.142
- log2 fold change (duvelisib): 0
- log2 fold change (gandotinib): -0.199
- log2 fold change (tozasertib): 0.052
- log2 fold change [7]: -0.006
- log2 fold change (doramapimod): 0.017
- log2 fold change (ispinesib): -0.026

Target: UBR2 (UniProt Q8IWV8)
Chain of UniProt Q8IWV8 (Q8IWV8 whole entry, looked up): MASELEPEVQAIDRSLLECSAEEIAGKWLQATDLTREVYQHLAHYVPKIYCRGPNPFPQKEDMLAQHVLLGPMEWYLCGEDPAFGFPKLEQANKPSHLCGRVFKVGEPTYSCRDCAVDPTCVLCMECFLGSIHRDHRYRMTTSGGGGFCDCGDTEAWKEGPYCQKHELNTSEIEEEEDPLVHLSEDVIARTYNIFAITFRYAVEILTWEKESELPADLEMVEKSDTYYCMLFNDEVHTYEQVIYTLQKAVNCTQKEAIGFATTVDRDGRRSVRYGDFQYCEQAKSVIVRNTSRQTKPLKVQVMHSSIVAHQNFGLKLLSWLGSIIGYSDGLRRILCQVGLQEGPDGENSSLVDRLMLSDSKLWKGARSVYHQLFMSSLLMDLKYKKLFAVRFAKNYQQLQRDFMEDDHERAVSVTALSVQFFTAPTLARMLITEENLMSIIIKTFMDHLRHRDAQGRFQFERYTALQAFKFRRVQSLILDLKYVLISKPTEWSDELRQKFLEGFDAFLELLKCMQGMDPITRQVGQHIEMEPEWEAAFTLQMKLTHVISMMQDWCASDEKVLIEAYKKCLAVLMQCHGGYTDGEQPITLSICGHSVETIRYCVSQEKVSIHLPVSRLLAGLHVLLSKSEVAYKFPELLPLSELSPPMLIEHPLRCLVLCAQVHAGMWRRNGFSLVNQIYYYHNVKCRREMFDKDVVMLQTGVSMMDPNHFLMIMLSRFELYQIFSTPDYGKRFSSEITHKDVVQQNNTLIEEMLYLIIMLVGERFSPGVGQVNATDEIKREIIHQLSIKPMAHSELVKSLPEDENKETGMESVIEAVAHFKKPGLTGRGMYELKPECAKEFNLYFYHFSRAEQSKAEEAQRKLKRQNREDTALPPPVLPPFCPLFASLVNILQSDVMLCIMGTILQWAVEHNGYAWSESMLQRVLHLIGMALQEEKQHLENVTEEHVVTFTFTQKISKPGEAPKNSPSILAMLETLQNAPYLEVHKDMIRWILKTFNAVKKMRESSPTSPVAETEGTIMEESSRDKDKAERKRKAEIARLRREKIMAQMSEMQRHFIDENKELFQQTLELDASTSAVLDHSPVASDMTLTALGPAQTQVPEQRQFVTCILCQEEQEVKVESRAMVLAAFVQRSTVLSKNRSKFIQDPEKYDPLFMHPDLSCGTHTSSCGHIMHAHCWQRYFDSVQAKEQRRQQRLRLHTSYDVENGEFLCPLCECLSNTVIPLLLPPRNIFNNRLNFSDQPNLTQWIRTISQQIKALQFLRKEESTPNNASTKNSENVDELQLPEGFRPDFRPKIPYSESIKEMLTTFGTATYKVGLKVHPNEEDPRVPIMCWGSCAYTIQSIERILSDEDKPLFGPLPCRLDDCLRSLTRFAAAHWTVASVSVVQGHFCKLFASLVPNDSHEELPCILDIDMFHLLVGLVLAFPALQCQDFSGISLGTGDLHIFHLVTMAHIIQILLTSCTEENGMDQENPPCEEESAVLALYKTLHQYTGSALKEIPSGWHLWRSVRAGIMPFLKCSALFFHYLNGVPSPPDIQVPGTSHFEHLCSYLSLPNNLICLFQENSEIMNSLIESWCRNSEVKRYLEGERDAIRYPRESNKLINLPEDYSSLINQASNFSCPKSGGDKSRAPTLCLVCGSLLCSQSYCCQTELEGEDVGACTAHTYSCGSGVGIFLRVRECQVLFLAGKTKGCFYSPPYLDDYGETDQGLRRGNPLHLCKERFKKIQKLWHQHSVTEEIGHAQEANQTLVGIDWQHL
- log2 fold change [1]: -0.016
- log2 fold change (filanesib): 0.027
- log2 fold change (zotarolimus): -0.105
- log2 fold change (idasanutlin): 0.054
- log2 fold change (alisertib): -0.041
- log2 fold change [2]: 0.024
- log2 fold change (gefitinib): -0.021
- log2 fold change [3]: 0.061
- log2 fold change (lapatinib): 0.052
- log2 fold change (pictilisib): 0.036
- log2 fold change [4]: 0
- log2 fold change (crizotinib): -0.027
- log2 fold change [5]: -0.063
- log2 fold change [6]: 0.166
- log2 fold change (duvelisib): 0.008
- log2 fold change (gandotinib): 0
- log2 fold change (tozasertib): -0.03
- log2 fold change [7]: 0.135
- log2 fold change (doramapimod): 0.073
- log2 fold change (ispinesib): -0.141
